This assay concerns the target Voltage-dependent N-type calcium channel subunit alpha-1B (Homo sapiens) (UniProt Q00975). As to the kind of experiment: disruptors of CaV2.2 binding to Mint1 – biochemical, HTRF (AID 2073). Particulars: HTRF protein-protein interaction, Mint1-CaV2.2, at 20 µM, stronger effect = higher value. (Time-resolved FRET reads energy transfer from a long-lived donor to a nearby acceptor.)

In all, about 290,000 compounds went through this assay and about 570 (0.2%) were called active. Roughly 1% stayed inconclusive and do not appear here. No stated cut-off is given here; in the data, active means inhibition mostly above about 51% (no sharp cut-off); inconclusive means no clear call, values can overlap the other calls; inactive means mostly below about 53%. Many of the other results were omitted from the sample, so actives are more common in it than they were.

Chain of Voltage-dependent N-type calcium channel subunit alpha-1B (Homo sapiens) (Q00975 whole entry, looked up): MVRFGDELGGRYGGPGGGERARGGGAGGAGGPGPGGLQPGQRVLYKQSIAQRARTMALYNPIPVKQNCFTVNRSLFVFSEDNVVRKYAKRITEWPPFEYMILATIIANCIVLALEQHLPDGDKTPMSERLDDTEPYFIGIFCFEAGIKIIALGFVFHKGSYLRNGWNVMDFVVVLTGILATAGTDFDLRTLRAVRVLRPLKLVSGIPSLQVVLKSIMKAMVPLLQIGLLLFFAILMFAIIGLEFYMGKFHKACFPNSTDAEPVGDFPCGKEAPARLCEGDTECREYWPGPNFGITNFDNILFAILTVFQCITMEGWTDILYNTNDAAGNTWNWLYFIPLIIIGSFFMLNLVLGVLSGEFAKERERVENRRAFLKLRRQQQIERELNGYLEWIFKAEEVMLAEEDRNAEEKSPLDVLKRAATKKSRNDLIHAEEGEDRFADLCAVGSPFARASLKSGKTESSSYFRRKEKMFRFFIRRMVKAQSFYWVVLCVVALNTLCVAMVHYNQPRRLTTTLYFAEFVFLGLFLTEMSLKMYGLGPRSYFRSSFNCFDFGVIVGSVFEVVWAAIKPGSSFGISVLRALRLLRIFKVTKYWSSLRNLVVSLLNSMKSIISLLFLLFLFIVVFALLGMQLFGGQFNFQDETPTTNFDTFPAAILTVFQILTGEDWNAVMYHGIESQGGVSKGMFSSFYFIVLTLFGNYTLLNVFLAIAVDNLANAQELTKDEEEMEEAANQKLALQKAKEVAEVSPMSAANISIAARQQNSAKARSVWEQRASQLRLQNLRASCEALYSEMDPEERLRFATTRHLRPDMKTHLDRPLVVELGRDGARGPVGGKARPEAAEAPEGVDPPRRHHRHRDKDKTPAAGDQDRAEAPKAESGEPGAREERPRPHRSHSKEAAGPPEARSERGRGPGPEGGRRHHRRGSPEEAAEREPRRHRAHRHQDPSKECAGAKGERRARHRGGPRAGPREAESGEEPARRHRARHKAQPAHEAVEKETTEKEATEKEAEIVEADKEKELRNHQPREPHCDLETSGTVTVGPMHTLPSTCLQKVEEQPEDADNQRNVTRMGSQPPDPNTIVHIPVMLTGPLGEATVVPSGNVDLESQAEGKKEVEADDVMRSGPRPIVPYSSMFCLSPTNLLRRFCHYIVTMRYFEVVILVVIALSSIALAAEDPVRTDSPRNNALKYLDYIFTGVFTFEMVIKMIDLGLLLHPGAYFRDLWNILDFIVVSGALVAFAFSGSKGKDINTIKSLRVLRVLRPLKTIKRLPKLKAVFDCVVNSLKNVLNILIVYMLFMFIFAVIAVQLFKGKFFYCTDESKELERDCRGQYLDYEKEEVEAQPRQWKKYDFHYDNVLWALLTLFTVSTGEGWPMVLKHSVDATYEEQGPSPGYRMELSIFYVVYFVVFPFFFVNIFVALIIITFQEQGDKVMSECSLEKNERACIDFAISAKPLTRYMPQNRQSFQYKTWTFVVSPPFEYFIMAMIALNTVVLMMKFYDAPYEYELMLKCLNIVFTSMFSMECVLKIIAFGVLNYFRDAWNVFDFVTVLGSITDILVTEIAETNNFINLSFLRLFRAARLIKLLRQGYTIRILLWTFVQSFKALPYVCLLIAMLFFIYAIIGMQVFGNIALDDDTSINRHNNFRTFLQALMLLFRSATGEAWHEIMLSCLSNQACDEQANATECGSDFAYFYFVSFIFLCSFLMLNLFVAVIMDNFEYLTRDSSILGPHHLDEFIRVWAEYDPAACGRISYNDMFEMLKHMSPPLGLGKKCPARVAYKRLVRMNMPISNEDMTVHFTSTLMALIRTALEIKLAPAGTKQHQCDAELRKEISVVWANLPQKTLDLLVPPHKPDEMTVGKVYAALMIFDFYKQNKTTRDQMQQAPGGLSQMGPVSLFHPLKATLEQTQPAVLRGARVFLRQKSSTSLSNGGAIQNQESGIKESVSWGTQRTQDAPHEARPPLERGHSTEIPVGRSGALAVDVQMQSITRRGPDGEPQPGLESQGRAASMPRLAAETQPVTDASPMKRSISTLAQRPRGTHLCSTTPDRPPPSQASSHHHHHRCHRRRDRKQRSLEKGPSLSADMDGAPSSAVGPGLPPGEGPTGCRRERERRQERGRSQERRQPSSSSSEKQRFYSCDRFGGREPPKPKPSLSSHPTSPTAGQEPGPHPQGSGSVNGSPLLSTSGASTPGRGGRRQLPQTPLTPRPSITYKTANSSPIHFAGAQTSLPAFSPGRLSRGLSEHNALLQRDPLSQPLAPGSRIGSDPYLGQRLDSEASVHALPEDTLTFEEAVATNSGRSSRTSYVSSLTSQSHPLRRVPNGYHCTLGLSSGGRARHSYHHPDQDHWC

Take `CCOc1ccc2nc(NS(=O)(=O)c3ccc(NC(C)=O)cc3)sc2c1`: the inhibition – broadly, the drop in the measured response relative to a control, in per cent – was -0.1% (inactive).

With `Cc1ccc2oc(-c3ccc(NC(=O)c4ccc5c(c4)OCO5)cc3)nc2c1`, the inhibition is 6.7% (inactive).

Take `CC1=CC(C)(C)N(C)C(=O)N1c1ccc(Cl)cc1`: the inhibition was -2.6% (inactive).

Turning to `COc1ccc(CCc2nnc(CCC(=O)NCc3ccc4ncccc4c3)o2)cc1`, the inhibition is -2.5% (inactive).

As to `CCOC(=O)C(O)(CC(=O)c1ccc(OC)cc1)C(F)(F)F` (configuration not stated), the inhibition is -6.5% (inactive).

Take `Cc1ccc(C(=O)N/N=C/c2c(O)ccc3ccccc23)cn1`: the inhibition was 14.1% (inactive).

Consider `Cc1ccc(NC(=O)c2ccccc2)cc1`, for which the inhibition was -4.2% (inactive).

Regarding `Cc1ccc(Cl)cc1N1CCN(C(=O)Cn2ncn3cccc3c2=O)CC1`, the inhibition was -1.5% (inactive).

Turning to `CNC(=S)/N=C(/Nc1ccccc1)c1ccccc1`, the inhibition was 59.9% (active).

As for `NC(=O)c1cc(N2C(=O)C=CC2=O)ccc1Cl`, the inhibition is 47% (inactive).

Consider `O=C1c2cccc3c(N4CCCCC4)ccc(c23)C(=O)N1CCO`, for which the inhibition is 24.6% (inactive).

As to `CC1(c2ccccc2)NC(=O)N(Cc2ccc([N+](=O)[O-])cc2)C1=O` (configuration not stated), the inhibition was -5.3% (inactive).

For the molecule `COc1ccc2c(n1)Sc1nc3ccccc3nc1N2`, the inhibition is 78.9% (active).

As to `Cc1ccc2nc(NC(=O)CN3CCOCC3)sc2c1`, the inhibition was -0.6% (inactive).

With `CNC(=O)c1c(O)c2cccc3c2n(c1=O)CCC3`, the inhibition is 22.2% (inactive).

For `COc1cc(OC)c(C2C(C#N)=C(C)NC(C)=C2C#N)c(C(=O)O)c1`, the inhibition is -3.5% (inactive).

With `COc1cccc(/C=C(\CC(=O)O)c2nc3ccccc3s2)c1`, the inhibition is -2.6% (inactive).

Regarding `O=S(=O)(Nc1ccncc1)c1cc(Cl)c(Cl)cc1Cl`, the inhibition is 12.2% (inactive).

Consider `Cc1ccn2c(Nc3ccccc3C)c(-c3ccccn3)nc2c1`, for which the inhibition was 15% (inactive).

On to `COc1ccc2nc3cccc(OC)c3nc2c1`, for which the inhibition is 61.8% (active).

`CCOc1cccc2sc(Nc3nc4ccc(NC(C)=O)cc4s3)nc12`: the inhibition is 28.4% (inactive).

Take `COc1ccc(N/C(=N/c2nc(C)cc(C)n2)NC(=O)c2ccccc2)cc1`: the inhibition was 8.5% (inactive).

Turning to `Cc1ccc2c(c1C)NC(C(=O)O)C1CC=CC21` (configuration not stated), the inhibition was 42.8% (inactive).

For the molecule `CCOC(=O)c1c(NC(=O)CN2CCN(C(=O)c3ccco3)CC2)sc(C(N)=O)c1C`, the inhibition was 0% (inactive).

`COc1ccc(NC(=O)Nc2nnc(-c3ccncc3)s2)cc1`: the inhibition was 3.4% (inactive).

As to `CCCSCCCNC(=O)c1cc2c(s1)CS(=O)(=O)C2`, the inhibition is 2% (inactive).

On to `CC(=O)c1sc(NC(=O)CCN2C(=O)c3ccccc3C2=O)nc1C`, for which the inhibition is 14.5% (inactive).

Regarding `O=S1(=O)CCC(n2nccc2-c2ccccc2)C1` (configuration not stated), the inhibition is -2.9% (inactive).

`Cc1[nH]n(-c2ccccc2)c(=S)c1C=Nc1cccc([N+](=O)[O-])c1`: the inhibition is 34.3% (inactive).

Consider `Cc1cc(Cl)ccc1N=C1N=C(N)c2ccccc21`, for which the inhibition was -3.2% (inactive).

As to `Cc1ccc(CSc2nnc(SCC(=O)N/N=C/c3c[nH]c4ccccc34)s2)cc1`, the inhibition is 59.7% (active).

As for `O=C1CNC(=O)/C1=C/c1ccccc1`, the inhibition is 7.3% (inactive).

In the case of `CCCN(CCC)CCCNC(=O)C1CCN(S(=O)(=O)c2cccc3nsnc23)CC1`, the inhibition was -0.6% (inactive).

With `CCOc1cc(C2CC(=O)NC(SCC)=C2C#N)ccc1O` (configuration not stated), the inhibition is 5.2% (inactive).

For `NNC(=O)c1oc2nc(-c3cccs3)cc(-c3ccco3)c2c1N`, the inhibition was 51.7% (active).

Take `O=S(=O)(c1ccc(Cl)cc1)N1CCCCCC1`: the inhibition is 13.9% (inactive).

Regarding `C=CCN1C(=O)c2cccc3c(N4CCCCC4)ccc(c23)C1=O`, the inhibition was 53.2% (active).

For the molecule `N=C1C(c2nc3ccccc3[nH]2)=C(O)CN1NC(=O)c1c[nH]c2ccccc12`, the inhibition is 2.4% (inactive).

Regarding `COCCn1c(=NC(=O)c2cc(Cl)sc2Cl)sc2cc(S(N)(=O)=O)ccc21`, the inhibition was 38.7% (inactive).

In the case of `COc1ccccc1CNC(=O)c1ccc(Br)o1`, the inhibition was -2% (inactive).

For `COCC(=O)NNC(=O)c1ccccc1OC`, the inhibition is -3.5% (inactive).

Regarding `Nc1c(C(=O)Nc2ccccc2)sc2nc3c(c(-c4ccco4)c12)CCCC3`, the inhibition was 2.1% (inactive).

For `CSc1ccccc1OCc1cc(C(=O)NCc2cnc(C)cn2)no1`, the inhibition was 5.6% (inactive).

As for `CCn1c(SCc2ccc(C)cc2)nnc1-c1cnccn1`, the inhibition was 1.9% (inactive).

On to `CCCN1CCC(=O)N([C@H](CO)c2ccccc2)CC1`, for which the inhibition was 5.6% (inactive).

With `COC(c1ccccc1)c1nnc(CCC(=O)NCc2cccc(-n3cccn3)c2)o1` (configuration not stated), the inhibition is 10.4% (inactive).

With `COc1ccc(NS(=O)(=O)c2cccc(-c3n[nH]c(=S)n3Cc3ccccc3)c2)cc1`, the inhibition is 3.7% (inactive).

With `CC1(C)CC(NC(=O)c2ccccc2C(=O)NC2CC(C)(C)NC(C)(C)C2)CC(C)(C)N1`, the inhibition was 32.5% (inactive).

As to `COc1cc(NC(=O)c2ccccc2)c(OC)cc1NC(=O)Cc1cccs1`, the inhibition was 51.4% (active).

Consider `COc1cc(OC)c(NC(=O)c2ccc3c(SCC(=O)O)c4c(nc3c2)CCCC4)cc1Cl`, for which the inhibition was 44.9% (inactive).

Take `COc1ccc(/C=C2\SC(N3CCCCC3)=NC2=O)cc1`: the inhibition was 3.8% (inactive).

Take `CCOC(=O)c1ccc2c(c1)C1C=CCC1C(C(=O)O)N2` (configuration not stated): the inhibition is 31% (inactive).

For `O=C(O)CCCCCCCC(=O)O`, the inhibition is 0.9% (inactive).

In the case of `O=c1oc2c(CN3CCN(CCO)CC3)c(O)ccc2cc1-c1ccccn1`, the inhibition was 30.4% (inactive).

For the molecule `CCC1Oc2ccc(C)cc2N(CC(=O)N(Cc2cccnc2)Cc2ccc(C)o2)C1=O` (configuration not stated), the inhibition was 52.5% (active).

As for `COc1ccc(NC(=O)c2cc3c(CO)cnc(C)c3oc2=Nc2cccc(F)c2)c(OC)c1`, the inhibition is 11.2% (inactive).

In the case of `O=C(NNc1nc(-c2ccccc2)cs1)c1ccccc1`, the inhibition was -28.9% (inactive).

`O=C(Nc1ccc(Cl)cc1)N1CCOC12CCCCC2`: the inhibition was -2.6% (inactive).

Turning to `O=C(N/N=C/c1ccccc1)c1ccc(CN2C(=O)c3cccc4cccc2c34)cc1`, the inhibition is 36.4% (inactive).

With `O=C(Nc1ccc(N2CCOCC2)cc1Cl)C1CCN(C(=O)OCc2ccccc2)CC1`, the inhibition was -2.8% (inactive).

Regarding `O=C(N/N=C/c1ccc([N+](=O)[O-])o1)c1cn(-c2ccccc2)nc1-c1ccc(Cl)cc1`, the inhibition is 67.5% (active).

In the case of `O=C(O)CC(C(=O)O)N1C(=O)/C(=C/C=C/c2ccco2)SC1=S` (configuration not stated), the inhibition was 27.4% (inactive).

For the molecule `C=CCn1c(SCC(=O)NCC2CCCO2)nc2scc(-c3ccco3)c2c1=O` (configuration not stated), the inhibition is 33% (inactive).

Turning to `CCC(=O)N1CCc2cc(S(=O)(=O)CCC(=O)Nc3ccc(OC)c(OC)c3)ccc21`, the inhibition is 5.3% (inactive).

With `CCc1ccccc1NS(=O)(=O)c1cccc2nsnc12`, the inhibition was 4.2% (inactive).

For `O=C(Nc1ccc(C2=NCCN2)cc1)c1ccc(C(=O)Nc2ccc(C3=NCCN3)cc2)c(Cl)c1`, the inhibition was 51.6% (active).

Regarding `COc1ccccc1-c1cc(C(=O)Nc2cc(C)n(Cc3ccc(Cl)cc3)n2)no1`, the inhibition is 7.9% (inactive).

Turning to `CS(=O)(=O)C1=NSC2=NC(=O)/C(=C\c3cccn3-c3ccccc3Cl)C(=N)N21`, the inhibition is 68.7% (active).

On to `CN(CCOc1ccc(Cl)cc1)Cc1cccc(S(=O)(=O)N(C)C)c1`, for which the inhibition is -2.1% (inactive).

`Cc1cccc(N=C2NC(=O)/C(=C/C=C/c3ccco3)S2)c1`: the inhibition was 57.2% (inactive). The inhibition (measured here: average of repeat tests) was 31.3%.

`COc1ccc(S(=O)(=O)Nc2ccccc2Cl)cc1NC(C)=O`: the inhibition was 1.4% (inactive).

As to `O=C(N/N=C/c1ccc(O)cc1O)c1ccc(CN2C(=O)c3cccc4cccc2c34)cc1`, the inhibition is 69.5% (active).

For the molecule `O=C(CSc1cccc2cccnc12)Nc1ccccc1F`, the inhibition is 12.1% (inactive).

For the molecule `O=C(O)/C=C/C(=O)NCc1csc2ccccc12`, the inhibition is -5% (inactive).

In the case of `CCCn1c(C(C)Nc2nc(-c3ccc(Cl)c([N+](=O)[O-])c3)cs2)nc2cc(Cl)c(N3CCCCC3)cc21` (configuration not stated), the inhibition was 21% (inactive).

In the case of `O=C(O)c1ccc(-n2c(=O)c3ccccc3c3ccccc3c2=O)cc1`, the inhibition is -2.9% (inactive).

On to `O=C(Cc1n[nH]c(=O)c2ccccc12)NC(c1ccccc1)c1ccccc1`, for which the inhibition was 1.8% (inactive).

Turning to `COc1cc(/C=N/N=C(/C(=O)c2ccccc2)c2ccccc2)cc(OC)c1O`, the inhibition was -2.5% (inactive).

Turning to `N#Cc1c(-c2ccco2)cc(-c2ccccc2)[nH]c1=O`, the inhibition is 48.2% (inactive).

Turning to `CCCCn1c(O)c(/C=C/C=C/C=Nc2ccccc2)sc1=S`, the inhibition was 71.6% (active).

As to `C(=C\c1nc2ccccc2[nH]1)/c1ccccc1`, the inhibition is 5.8% (inactive).

For `COc1ccccc1-c1nnc(SCC(=O)NCc2cccs2)n1N`, the inhibition is -0.4% (inactive).

Consider `CC(C)C(C(=O)O)N1C(=O)/C(=C/C=C/c2ccco2)SC1=S` (configuration not stated), for which the inhibition was 49.5% (inactive).

`OCc1ccccc1N=c1ssnc1Cl`: the inhibition was 9.9% (inactive).

As for `CCN1C(=O)/C(=C/C=C2/Sc3ccc4ccccc4c3N2CCO)SC1=S`, the inhibition was 74.6% (active).

Consider `Cc1cc2ccccn2c1C(=O)c1ccc(NN)c([N+](=O)[O-])c1`, for which the inhibition was 9.5% (inactive).

Regarding `COc1ccccc1CC(=O)Nc1cc(OC)c(NC(=O)c2ccccc2)cc1OC`, the inhibition is -5.3% (inactive).

For `Cc1ccsc1/C=C/C1=Cc2c(sc(NC(=O)CSc3n[nH]c(N)n3)c2C#N)C(C)(C)C1`, the inhibition is 20.6% (inactive).

Regarding `CCCCCCc1nc(C(N)=O)c2[nH]c(=O)n(-c3ccccc3F)c2n1`, the inhibition is 10.4% (inactive).

On to `c1cnc(-c2noc(CN3CCN(C4C5CC6CC(C5)CC4C6)CC3)n2)cn1` (configuration not stated), for which the inhibition is -1.9% (inactive).

For the molecule `COCCCNC(=O)Cn1nnc(-c2ccc(NC(=O)c3ccc(F)cc3)cc2)n1`, the inhibition is 25.2% (inactive).

As for `CC(C)n1c(=S)[nH]c2c1c(=O)[nH]c(=O)n2C`, the inhibition is -95.1% (inactive).

For `Cc1oc(-c2ccc3c(c2)OCCO3)cc1C(=O)NC(CCC(=O)O)C(=O)O` (configuration not stated), the inhibition was 20.1% (inactive).

`O=C(Nc1ccc2c(c1)OCO2)C1CC(=O)N(c2cccc(Cl)c2)C1` (configuration not stated): the inhibition is -1.9% (inactive).

`COc1cc2c(cc1NC(=S)NC(=O)/C=C/c1ccco1)oc1ccccc12`: the inhibition is 53.2% (active).

Take `COc1ccc(-c2nn(-c3ccccc3)cc2/C=C(\C#N)C(N)=O)cc1[N+](=O)[O-]`: the inhibition was 43.3% (inactive).

These data come from PubChem BioAssay AID2073 (Sanford-Burnham Center for Chemical Genomics, 2009).
